Only a selection was taken, and hits are over-represented in it overall.
Bead autofluor: counter-screen for toxin protease inhibitors: compound fluorescence; compound autofluorescence counterscreen, microsphere flow cytometry; active compounds read high; fluorescence intensity (no concentration beside the values); 360,000 compounds, 3.1% hits; AID 624483; in the data active = fluorescence intensity above about 16000; inconclusive = no clear call, values can overlap the other calls
BoNT-A LC inh2: BoNT A light chain protease inhibition | multiplex microsphere protease substrate cleavage, flow cytometry | 360,000 compounds, 0.17% hits | inhibition, % at 10 µM | AID 588499
TcdB inh: TcdB glycohydrolase inhibition. P18177. TcdB glycohydrolase enzymatic assay, plate reader. inhibition, % at 9.99 µM. 350,000 compounds, 0.24% hits. AID 652162; in the data active = inhibition above about 10%
BoNT-F LC inh: BoNT F light chain protease inhibition. Multiplex microsphere protease cleavage assay, flow cytometry. inhibition, % at 10 µM. 360,000 compounds, 0.22% hits; in the data active = inhibition above about 35%, passing the limit was not always enough; inconclusive = no clear call, values can overlap the other calls
Anthrax LF prot: anthrax lethal factor protease inhibition | P15917 | multiplex microsphere protease cleavage assay, LF | inhibition, % at 10 µM | 360,000 compounds, 0.12% hits | AID 588501
A number is an active result; 0 = inactive; ? = inconclusive; - = not tested or not shown. Cut-off read from the data, not from the text of the source, unless noted: active = inhibition above about 30%; inconclusive = no clear call, values can overlap the other calls; inactive = below that.

SMILES	Bead autofluor	BoNT-A LC inh2	TcdB inh	BoNT-F LC inh	Anthrax LF prot
CCN1CCN(c2oc(-c3ccc(OC)cc3)nc2C#N)CC1	16578	0	-	0	0
COc1ccc(Oc2nc3ccccc3n(C)c2=O)cc1	16246	0	0	0	0
CCn1c(SCC(=O)Nc2nc(C)cs2)nnc1-c1cccnc1	17501	0	-	0	0
CC(C)CC#Cc1cnc2c(c1)C(=O)N([C@@H](C)CO)C[C@@H](C)[C@H](CN(C)Cc1ccccn1)O2	-	-	0	-	-
O=C(C[C@@H]1CC[C@H]2[C@@H](COC[C@@H](O)CN2C(=O)c2ccccc2F)O1)NCc1ccc(Cl)cc1	-	-	0	-	-
Cc1ccc(N2C(=O)C(c3c(C)[nH]n(-c4ccccc4)c3=O)(C(F)(F)F)C3=C2CC(C)(C)CC3=O)cc1 (stereo unspecified)	0	0	-	0	0
Cc1cc(/C=C2\SC(=O)N(C)C2=O)c(C)n1-c1ccc(O)cc1	0	0	0	?	0
Cc1ccc(NC(=O)N2CCCC(c3ccccc3)C2)cc1 (stereo unspecified)	0	0	0	0	0
CNC(=O)c1sc(-c2cccnc2)nc1C	?	0	-	0	0
CCCCCCN1C=CC(=C/C=C(\C#N)C(=O)OCC)C=C1	24837	0	-	0	0
O=C1CCCC2=C1C(c1cccs1)Nc1ccc3ncccc3c12 (stereo unspecified)	23605	?	-	0	0
OC[C@H]1[C@@H](c2ccccc2)C2(CN(Cc3ccccc3)C2)N1Cc1ccncc1	-	-	0	-	-
CCNC(=O)C[C@H]1CC[C@@H]2[C@H](COc3ccc(NC(=O)NC(C)C)cc3C(=O)N2C)O1	-	-	0	-	-
CC1CN(C(=O)CN2C(=O)NC3(CCCCCC3)C2=O)CC(C)O1 (stereo unspecified)	24732	0	-	0	0
Cc1noc(C)c1NC(=O)N[C@@H]1CC[C@H](CCNC(=O)C2CCCCC2)O[C@H]1CO	-	-	0	-	-
Clc1nc(-c2ccccc2)cc(-c2ccc(Br)cc2)n1	23930	0	0	0	0
C[C@H]1CN([C@@H](C)CO)C(=O)Cc2cc(NC(=O)Nc3ccc(C(F)(F)F)cc3)ccc2O[C@H]1CN(C)C(=O)NC1CCCCC1	-	-	0	-	-
C[C@H]1CCCCO[C@@H](CN(C)C(=O)c2ccccc2)[C@@H](C)CN([C@@H](C)CO)C(=O)c2cc(NC(=O)C3CCCCC3)ccc2O1	-	-	0	-	-
O=C(N1CCOCC1)n1nnc2ccccc21	22842	0	-	0	0
c1nc(N2CCOCC2)c2c3c(sc2n1)CCCC3	23015	0	0	0	0
CC1CC(C)CN(S(=O)(=O)N2CCCC(C(=O)NCCCN3CCCCC3C)C2)C1 (stereo unspecified)	0	0	0	0	0
Fc1ccccc1CSc1nnc(-c2cccnc2)o1	0	0	0	0	0
O=C(CCn1nnc2ccccc21)Nc1nnc(COc2ccc(F)cc2)s1	21872	?	-	0	0
Clc1ccc(Cn2ccc(-c3ccc4c(c3)OCO4)n2)cc1Cl	23441	0	-	0	0
CC(C(=O)NC1=NCCS1)N1C(=O)C2CC=CCC2C1=O (stereo unspecified)	0	0	-	0	0
SMILES	Bead autofluor	BoNT-A LC inh2	TcdB inh	BoNT-F LC inh	Anthrax LF prot
C[C@H]1CN([C@@H](C)CO)C(=O)c2ccccc2-c2ccccc2CO[C@@H]1CN(C)C(=O)Nc1ccccc1C(F)(F)F	-	-	0	-	-
Cn1c(CSc2ncccn2)nnc1SCC(=O)N1CCCCC1	0	0	-	0	0
CC(Sc1nc(N)cc(=O)[nH]1)C(=O)NCC(=O)Nc1ccc(F)c(F)c1F (stereo unspecified)	0	0	11	0	0
CSc1ccccc1N1CCN(C(=O)Nc2ccc3c(c2)NC(=O)CO3)CC1	21233	?	-	0	0
COc1ccccc1N1CCN(C(=O)c2cc(-c3ccc(C)cc3)on2)CC1	0	0	-	0	0
COc1ccc(C2C(C(=O)N3CCN(C)CC3)c3cc(OC)c(OC)cc3C(=O)N2C)cc1 (stereo unspecified)	0	0	0	0	0
CCOP(=O)(OCC)c1nc(-c2cccc3ccccc23)oc1NCc1ccccc1	17554	0	0	0	0
Cc1cc(C)cc(OCC(=O)N2CCCCCC2)c1	22007	?	-	0	0
COCC(=O)N1CC2(CN(C(=O)c3cccnc3)C2)c2c([nH]c3cc(OC)ccc23)[C@@H]1CO	-	-	0	-	-
C=CCSc1n[nH]c(-c2ccc(OCCCC)cc2)n1	16907	0	0	0	0
O=C(C[C@H]1CC[C@H](NC(=O)Cc2ccccn2)[C@@H](CO)O1)NCCc1ccccc1	-	-	0	-	-
Nc1nc(-c2ccccc2)cc(N2CCCCC2)n1	0	0	-	0	0
COc1ccc(NC(=O)CSc2nnc(-c3ccccc3C)n2N)cc1OC	22260	?	-	0	0
O=C(Nc1ccc(O)cc1)/C(=C\c1ccncc1)NC(=O)c1ccccc1	0	0	24	0	0
Cc1ccc(S(=O)(=O)N(CC(=O)N/N=C/c2ccco2)Cc2ccccc2)cc1	22458	?	-	0	0
C=CCn1c(COc2ccc(OC)cc2)nnc1SCn1nnc2ccccc2c1=O	0	0	0	0	0
C[C@@H]1CN([C@H](C)CO)C(=O)c2cccc(NC(=O)Nc3ccc4c(c3)OCO4)c2O[C@@H]1CN(C)Cc1ccc(C(=O)Nc2ccccc2N)cc1	-	-	0	-	-
O=C1c2ccccc2C(=O)N1CCCc1nc2ccccc2c(=O)n1CCCn1ccnc1	19567	0	-	0	0
O=C(C[C@@H]1CC[C@@H]2[C@H](COC[C@@H](O)CN2Cc2ccc(Oc3ccccc3)cc2)O1)Nc1nccs1	-	-	0	-	-
C[C@H](CO)N1C[C@H](C)[C@@H](CN(C)C)Oc2ncc(-c3ccc(C(=O)N(C)C)cc3)cc2C1=O	-	-	0	-	-
C[C@@H]1CN([C@@H](C)CO)S(=O)(=O)c2ccc(-c3cccc(F)c3)cc2O[C@H]1CN(C)CC1CC1	-	-	0	-	-
COc1ccc(N=c2oc3cc(O)ccc3cc2C(=O)NCC2CCCO2)cc1 (stereo unspecified)	21984	?	-	0	0
O=C(NCc1ccccc1)c1ccc(CN2CCOCC2)cc1	0	0	-	0	0
CCCN1C=CC(=CC=C(C#N)C#N)C=C1	0	0	0	0	0
CN(C)CCCNC(=O)C[C@H]1CC[C@@H]2[C@@H](COc3ccc(NC(=O)c4ccc5c(c4)OCO5)cc3C(=O)N2C)O1	-	-	11	-	-
O=C(NCc1cccnc1)C1CCN(S(=O)(=O)c2cccnc2)CC1	0	0	-	0	0
Cn1c(=O)c2c(nc(OCc3ccc4c(c3)OCO4)n2Cc2ccccc2Cl)n(C)c1=O	0	0	-	0	0

Screening data: PubChem, several laboratories
